# Experimental data as given in PubChem BioAssay AID485364 (National Center for Advancing Translational Sciences (NCATS), 2010).
# Where “and” joins values, the source holds several entries; their conditions need not be identical. Identical values can stand only once. The whole screen tested about 360,000 compounds, of which about 11,000 (3.1%) were called active. Where a call stands in place of a potency, no number is given. Inconclusive results (about 4%) are left out. Calls come from the whole dose curve; as a rule, active = well fitted inhibition curve with a large enough effect; inconclusive = small, poorly fitted or top-dose-only effect; inactive = no such curve, though single readings can be large or run the other way. Only a selection was taken, and actives are over-represented in it overall.
# Target: Schistosoma mansoni thioredoxin glutathione reductase (TGR) (UniProt Q962Y6)
# Test: qHTS Assay for the Inhibitors of Schistosoma Mansoni Peroxiredoxins; note: nearly all actives have a fitted effect of over 60% in size
# Conditions: purified TGR, DTNB reduction, TNB absorbance 405 nm; series mostly up to 114 µM
# Method in brief: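 Kinetic colorimetric format: TGR-catalysed, NADPH-driven DTNB reduction monitored via TNB absorbance. Enzyme dispensed at 20 nM; compound exposure 15 min at room temperature before reaction start.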
# Potency is the fitted concentration of half-maximal effect.
row,SMILES,Potency
1,Cc1nnc(NC(=O)CCCOc2ccccc2)s1,inactive
2,CC(=O)N(Cc1cc(=O)[nH]c2ccccc12)c1ccc(C)cc1C,inactive
3,COc1ccc(C2Sc3ccccc3NC3=C2C(=O)c2ccccc23)c(OC)c1OC (stereo unspecified),inactive
4,Cc1c(Cl)cccc1NC(=O)CSc1ccc(-c2cccnc2)nn1,inactive
5,Cc1ccc(CNC(=O)c2ccc(CS(=O)Cc3cccc(Cl)c3)o2)cc1 (stereo unspecified),35.5 µM (active) and 25.1 µM (active)
6,Cc1ccc(C)c(Cn2c(=O)n(CCC(=O)NCc3ccc4c(c3)OCO4)c(=O)c3sccc32)c1,inactive
7,Cc1ccc(Nc2c(-c3ccc(C)s3)nc3ccccn23)cc1,inactive
8,COc1cccc(-c2nnc3n(CCc4ccccc4)c(=O)c4ccccc4n23)c1O,inactive
9,COC(=O)c1sccc1NN1C(=O)c2ccccc2C1=O,inactive
10,C=CS(=O)c1sc(Cl)c(N2CCOCC2)c1[N+](=O)[O-] (stereo unspecified),0.199 µM (active)
11,COc1cccc(N2C(=O)C3CCCN3C2c2ccc(F)cc2)c1 (stereo unspecified),inactive
12,CCCCNC(=O)c1ccc2c(c1)NC(=O)C(C(C)C)N2 (stereo unspecified),inactive
13,CCCN1C(=O)C(O)(CC(=O)c2ccc(CC)cc2)c2cc(Br)ccc21 (stereo unspecified),inactive
14,COc1ccc(C2=CC(c3ccccc3Cl)n3nc(-c4ccc(Cl)cc4)nc3N2)cc1 (stereo unspecified),inactive
15,Cc1ccc(-c2cn3c(n2)sc2cc(C(=O)NCc4cccs4)ccc23)c(C)c1,inactive
16,CC(C)C(=O)Nc1nc2c(s1)CC(C(C)(C)C)CC2 (stereo unspecified),inactive
17,CC(=O)c1cc(-c2ccccc2)n(CC(=O)NC2CCCCC2)c1C,inactive
18,COc1ccc(NC(=O)CCc2nnc3n(CC(C)C)c(=O)c4ccccc4n23)cc1OC,inactive
19,O=C(CCc1nc(CN2CCN(S(=O)(=O)c3ccc(Cl)cc3)CC2)no1)N1CCCCC1,inactive
20,CCOc1ccc(C2C3=C(CCCC3=O)N(CC(=O)O)C3=C2C(=O)CCC3)cc1,44.7 µM (active)
21,O=C(CN1C(=O)COc2ccc(S(=O)(=O)N3CCOCC3)cc21)N1CCN(c2cccc(Cl)c2)CC1,inactive

row,SMILES,Potency
1,Cn1nc(-c2ccccc2)c2cc([N+](=O)[O-])ccc21,inactive
2,O=C(O)c1cnn2c(C(F)(F)F)cc(-c3ccccc3)nc12,inactive
3,CNc1ccc(-c2nc(-c3ccco3)no2)cc1[N+](=O)[O-],inactive
4,COc1ccc(OC)c(-n2nnc(-c3nc(-c4cc(OC)c(OC)c(OC)c4)no3)c2C)c1,inactive
5,CCN(CC(=O)Nc1ccc(C)c(S(=O)(=O)N(C)C)c1)Cc1ccccc1,inactive
6,Cn1c(=O)c(Sc2ccc(Cl)cc2)c(O)c2ccccc21,inactive
7,COc1ccc(NC(=O)CCNS(=O)(=O)c2ccc3c(c2)CCCC(=O)N3)cc1Cl,inactive
8,CCOc1ccc2[nH]c(=O)c(CN(Cc3nnnn3Cc3ccccc3)CC3CCCO3)cc2c1 (stereo unspecified),inactive
9,COc1ccc(-n2c(SC)nc(O)cc2=O)cc1,inactive
10,O=C(c1ccc(Cl)cc1)n1nc(-c2cccnc2)nc1NCc1ccc(F)cc1,inactive
11,CN(C)S(=O)(=O)c1cccc(NC(=S)N/N=C/C(=O)c2ccccc2)c1,inactive
12,CCOc1ccc(S(=O)(=O)N(CC(=O)NCCSCc2ccc(C)cc2)c2ccccc2)cc1,inactive
13,O=S(=O)(NCC1OCCc2ccccc21)c1ccccc1 (stereo unspecified),inactive
14,Cc1ccc(S(=O)(=O)c2cn(Cc3ccccc3)c3cc(N4CCCC4)c(F)cc3c2=O)c(C)c1,inactive
15,CCCOc1ccc(C2c3c(-c4ccccc4O)n[nH]c3C(=O)N2Cc2cccnc2)cc1 (stereo unspecified),inactive
16,CCC(=NCc1ccco1)c1c(O)n(Cc2ccccc2)c(=O)[nH]c1=O,28.2 µM (active)
17,CCOc1ccc(CNC(=O)C2CCCN(S(=O)(=O)N(CC)c3ccc(OCC)cc3)C2)cc1 (stereo unspecified),inactive
18,Cn1c(-c2ccc(F)cc2)cnc1SCC(=O)NCc1ccco1,31.6 µM (active)
19,O=C(CCCOc1ccccc1)NCc1ccco1,inactive
20,Cc1ccccc1CN1CCNC(=O)C1CC(=O)NCCC1=CCCCC1 (stereo unspecified),inactive
21,Cc1ccc(N(Cc2cc(=O)[nH]c3ccccc23)C(=O)CCl)cc1,3.16 µM (active)

row,SMILES,Potency
1,Cc1cccc(C(=O)Nc2ccc(S(=O)(=O)N3CCCCC3c3cccnc3)cc2)c1 (stereo unspecified),inactive
2,Cc1cc(C)c(NC(=O)Cn2c(SCC(=O)NCc3ccccc3)nc3ccccc32)c(C)c1,inactive
3,C=C(Br)CN1CCN(CC(=C)Br)CC1,10 µM (active)
4,Cc1ccc(Cc2c(C)nc3nc(SCC(=O)NCCN4CCOCC4)nn3c2C)cc1,inactive
5,CCCS(=O)(=O)c1ncc(Cl)c(C(=O)Nc2scc(-c3ccccc3)c2C(=O)OCC)n1,2 µM (active)
6,Cc1cc(C)n(CCNC(=O)CC2C(=O)NCCN2Cc2ccc(C)o2)n1 (stereo unspecified),39.8 µM (active)
7,COC(=O)c1ccc(CSc2nnc(N)s2)o1,inactive
8,COC(=O)C1=C(C)N(c2ccc(Br)cc2)C(=O)/C1=C\c1ccco1,35.5 µM (active)
9,Cc1ccc(-n2c(=O)c3cccnc3n2CC(=O)Nc2ccccc2C(F)(F)F)cc1C,inactive
10,CC(=O)n1c(C=Nc2ccccc2)c(O)c2ccccc21,inactive
11,O=C(Nc1ccccc1)/C(=C\c1ccco1)NC(=O)c1ccco1,10 µM (active)
12,COc1ccc(S(=O)(=O)NCC(c2ccc(N(C)C)cc2)N2CCc3ccccc32)cc1OC (stereo unspecified),inactive
13,CCCCn1c(SCc2ncc(-c3ccccc3)o2)nc2cc(S(N)(=O)=O)ccc21,20 µM (active)
14,CCc1ccccc1N(C)C(=O)C1CCCN(c2ncnc3onc(-c4ccc(F)cc4)c23)C1 (stereo unspecified),inactive
15,Cc1ccc(-c2nc(CS(=O)CC(=O)N3CCN(c4ncccn4)CC3)c(C)o2)cc1 (stereo unspecified),7.08 µM (active)
16,COc1ccc2[nH]c(=O)c(CN(Cc3nnnn3CCc3ccccc3)CC3CCCO3)cc2c1 (stereo unspecified),inactive
17,CC(C)CN1CCN(Cc2ccccc2C(F)(F)F)CC1CCO (stereo unspecified),inactive
18,CNC(=O)CN1C(=O)c2cccnc2Sc2ccccc21,inactive
19,CCC(=O)N1CCc2cc(Br)cc(S(=O)(=O)CCC(=O)NCCc3ccc(OC)c(OC)c3)c21,inactive
